From PubChem BioAssay (NCI)
Values joined by “and” are separate entries in the source; they are usually repeats but may differ in a detail not shown here. Equal values may be shown once. Compounds without any hit were thinned out: in the full panel of roughly 83,000, 20% have a hit.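 Percent growth is the endpoint: 0 to 100 indicates growth inhibition (40 means 60% inhibition), 0 means no net growth, and negative values indicate cell death.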 A structure can be active in one record and inactive in another. Active and inactive are the calls of the source. The calls were made as follows: active = growth percent below 10; inactive = the rest.

Tests used:
Test in all cases: NCI-60 one-dose screen, 48 h (100 = growth as untreated, 0 = no growth, -100 = all killed)
Conditions in all cases: 10 µM unless noted
HCT-15 colon = system: HCT-15 colon
HT29 colon = system: HT29 colon
SNB-75 CNS = system: SNB-75 CNS
U251 CNS = system: U251 CNS
PC-3 prostate = system: PC-3 prostate
SK-MEL-5 melanoma = system: SK-MEL-5 melanoma
UACC-62 melanoma = system: UACC-62 melanoma
LOX IMVI melanoma = system: LOX IMVI melanoma
SK-MEL-28 melanoma = system: SK-MEL-28 melanoma
SK-MEL-2 melanoma = system: SK-MEL-2 melanoma
EKVX NSCLC = system: EKVX NSCLC
UO-31 renal = system: UO-31 renal
TK-10 renal = system: TK-10 renal
ACHN renal = system: ACHN renal
CAKI-1 renal = system: CAKI-1 renal
A498 renal = system: A498 renal
CCRF-CEM leukemia = system: CCRF-CEM leukemia
MOLT-4 leukemia = system: MOLT-4 leukemia
SNB-19 CNS = system: SNB-19 CNS
SN12C renal = system: SN12C renal

| Compound | growth (HCT-15 colon) | growth (HT29 colon) | growth (SNB-75 CNS) | growth (U251 CNS) | growth (PC-3 prostate) | growth (SK-MEL-5 melanoma) | growth (UACC-62 melanoma) | growth (LOX IMVI melanoma) | growth (SK-MEL-28 melanoma) | growth (SK-MEL-2 melanoma) | growth (EKVX NSCLC) | growth (UO-31 renal) | growth (TK-10 renal) | growth (ACHN renal) | growth (CAKI-1 renal) | growth (A498 renal) | growth (CCRF-CEM leukemia) | growth (MOLT-4 leukemia) | growth (SNB-19 CNS) | growth (SN12C renal) |
| --- | --- | --- | --- | --- | --- | --- | --- | --- | --- | --- | --- | --- | --- | --- | --- | --- | --- | --- | --- | --- |
| Clc1nc(Oc2ccccc2)nc(-c2cn(-c3ccccc3)c3ccccc23)n1 | 38.5% (inactive) | 40.6% (inactive) | 105% (inactive) | 47.2% (inactive) | 41.3% (inactive) | 102% (inactive) | 80.7% (inactive) | 10.7% (inactive) | -18.3% (active) | -49.5% (active) | 81.3% (inactive) | 17% (inactive) | 114% (inactive) | 68.7% (inactive) | 13.4% (inactive) | 128% (inactive) | 27.2% (inactive) | 47% (inactive) | – | – |
| Oc1ccccc1C=NCC1CCC(CN=Cc2ccccc2O)CC1 (stereo not given) | 7.98% (active) | 17.1% (inactive) | – | 78.4% (inactive) | 77.8% (inactive) | 92.8% (inactive) | 88.7% (inactive) | 80.2% (inactive) | 128% (inactive) | 12.8% (inactive) | 109% (inactive) | 72.4% (inactive) | 98.2% (inactive) | -13.8% (active) | 46.1% (inactive) | 117% (inactive) | 83.9% (inactive) | 75.6% (inactive) | 94.6% (inactive) | 91% (inactive) |
| OC(COc1cccc2ccccc12)CN1CCN(c2ccc(Cl)cc2)CC1 (stereo not given) | 87.4% (inactive) and 101% (inactive) | 82.9% (inactive) and 88.9% (inactive) | 73.7% (inactive) and 88% (inactive) | 69.9% (inactive) and 108% (inactive) | 88.4% (inactive) | 87.6% (inactive) and 102% (inactive) | 98% (inactive) and 85% (inactive) | 86.3% (inactive) and 82.2% (inactive) | 107% (inactive) and 114% (inactive) | 103% (inactive) and 98.8% (inactive) | 108% (inactive) and 94.9% (inactive) | 80.2% (inactive) and 63.6% (inactive) | 70.8% (inactive) and 101% (inactive) | 68.6% (inactive) and 102% (inactive) | 85.5% (inactive) | 92.3% (inactive) and 77% (inactive) | 83.3% (inactive) | 110% (inactive) | – | 98.5% (inactive) and 97.8% (inactive) |
| O=C(Nc1cccc(-n2ccc3c(NC(=O)c4ccccc4)nccc32)c1)c1ccc(Cl)c(C(F)(F)F)c1 | -15.1% (active) and 34.3% (inactive) | 43% (inactive) | 16% (inactive) and 84.4% (inactive) | 43.4% (inactive) | -30.6% (active) and 51.1% (inactive) | -92.4% (active) and 57.4% (inactive) | 5.48% (active) and 54.1% (inactive) | -80.3% (active) and 18.4% (inactive) | -38.9% (active) and 79.8% (inactive) | – | 38% (inactive) and 87.3% (inactive) | 7.05% (active) and 75.7% (inactive) | 93.1% (inactive) | 13% (inactive) and 53.5% (inactive) | -66.7% (active) and 42.8% (inactive) | 15.3% (inactive) and 75.5% (inactive) | -25.3% (active) and 40.3% (inactive) | -4.82% (active) and 10.3% (inactive) | – | -40% (active) and 64.5% (inactive) |
| CCN(CC)C(=S)SSC(=S)N(CC)CC | 81.4% (inactive) and 109% (inactive) | 68.5% (inactive) and 94.4% (inactive) | 72.6% (inactive) and 93.2% (inactive) | 58.5% (inactive) and 100% (inactive) | 68.5% (inactive) and 108% (inactive) | 40.2% (inactive) and 110% (inactive) | 69.6% (inactive) and 105% (inactive) | 53% (inactive) and 98.4% (inactive) | 61.5% (inactive) and 106% (inactive) | 103% (inactive) | 89.1% (inactive) and 113% (inactive) | 63.3% (inactive) and 90.7% (inactive) | 96.9% (inactive) | 71.1% (inactive) and 101% (inactive) | 76.4% (inactive) and 87.5% (inactive) | 83.7% (inactive) and 111% (inactive) | 16.9% (inactive) and 102% (inactive) | 46% (inactive) and 93.2% (inactive) | – | – |
| COc1ccccc1NC(=O)OCC#CCOC(=O)Nc1ccccc1OC | 114% (inactive) and 88.6% (inactive) | 100% (inactive) and 103% (inactive) | – | 97.4% (inactive) and 96.4% (inactive) | 102% (inactive) and 89.3% (inactive) | 94.2% (inactive) and 88.6% (inactive) | 83.7% (inactive) and 73.2% (inactive) | 96.9% (inactive) and 100% (inactive) | 106% (inactive) and 88.1% (inactive) | 95.2% (inactive) and 95% (inactive) | 99% (inactive) and 96.1% (inactive) | 71.4% (inactive) and 80.2% (inactive) | 99.2% (inactive) and 91.2% (inactive) | 104% (inactive) and 100% (inactive) | 94.3% (inactive) and 88.6% (inactive) | 87.5% (inactive) and 92.8% (inactive) | 83.1% (inactive) and 91.5% (inactive) | 72.4% (inactive) | 104% (inactive) and 88.7% (inactive) | 107% (inactive) and 92.4% (inactive) |
| O=CC(O)C(O)C(O)CO (stereo not given) | 100% (inactive) | 113% (inactive) and 102% (inactive) | – | 102% (inactive) and 105% (inactive) | 41.2% (inactive) and 98.4% (inactive) | 87.1% (inactive) and 103% (inactive) | 96.6% (inactive) and 117% (inactive) | 99.5% (inactive) and 100% (inactive) | 104% (inactive) and 109% (inactive) | -27.3% (active) | 114% (inactive) | 90.7% (inactive) and 78.5% (inactive) | 125% (inactive) and 107% (inactive) | – | 106% (inactive) and 117% (inactive) | 94.8% (inactive) and 109% (inactive) | 79.8% (inactive) and 98% (inactive) | 122% (inactive) and 87.4% (inactive) | 103% (inactive) and 113% (inactive) | 95.5% (inactive) and 109% (inactive) |
| COC(=O)/C=C/c1cc(O)c2c(c1)C(C(=O)OC)C(c1ccc(O)c(O)c1)O2 (stereo not given) | 16.7% (inactive) and 16.2% (inactive) | 22.8% (inactive) and 16.3% (inactive) | – | 20.7% (inactive) and 14.9% (inactive) | 20.3% (inactive) and 17% (inactive) | 3.62% (active) and -13.7% (active) | 25.9% (inactive) and 31.2% (inactive) | 20.8% (inactive) and 16.3% (inactive) | 55.3% (inactive) and 53% (inactive) | 50.6% (inactive) and 49.3% (inactive) | 35.2% (inactive) and 38.2% (inactive) | 38.1% (inactive) and 40.4% (inactive) | 55% (inactive) and 51.8% (inactive) | 26.2% (inactive) and 27.2% (inactive) | 17.5% (inactive) and 18.5% (inactive) | 18.2% (inactive) and 6.71% (active) | 13.5% (inactive) and 16% (inactive) | 17.8% (inactive) and 21.7% (inactive) | 35.7% (inactive) and 37.2% (inactive) | 29.5% (inactive) and 24.6% (inactive) |
| Clc1ccc(SSc2ccc(Cl)cc2)cc1 | 98.8% (inactive) and 92.4% (inactive) | 98.1% (inactive) and 98.2% (inactive) | 74.4% (inactive) and 67% (inactive) | 93.4% (inactive) and 61% (inactive) | 87.3% (inactive) and 46.5% (inactive) | 105% (inactive) and 73.3% (inactive) | 96.9% (inactive) and 95.8% (inactive) | 97.6% (inactive) and 7.12% (active) | 96.9% (inactive) and 103% (inactive) | 101% (inactive) and 111% (inactive) | 103% (inactive) and 68.6% (inactive) | 85% (inactive) and 46.7% (inactive) | 88% (inactive) and 106% (inactive) | – | 95.8% (inactive) and 94.5% (inactive) | 87.9% (inactive) and 74.6% (inactive) | 97.9% (inactive) | – | – | 97.5% (inactive) and 42.4% (inactive) |
